Results reported in PubChem BioAssay (EPA / NIEHS).
The source made the active and inactive calls. The calls were made as follows: active = hit-call score of the fitted dose curve at least 0.9, where 1 is the maximum; inactive = score below 0.9.

Assays:
[1] = ATG_CRE_CIS: Attagene CIS-FACTORIAL HepG2 Assay for human cAMP Responsive Element (CRE) binding protein 3 (AID 2282926); conditions: HepG2 CRE cis-reporter, Attagene multiplexed mRNA; actives raise or lower the signal
Summary of the method: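 HepG2 cells transiently transfected with cis-element-driven multiple reporter transcription units; CRE reporter mRNA measured 24 h after dosing by RT-PCR, 6-FAM labelling, HpaI digestion and capillary electrophoresis. Bidirectional fit versus DMSO baseline.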

[2] = target: CCAAT/enhancer-binding protein beta (Homo sapiens) (UniProt P17676); experiment: ATG_C_EBP_CIS: Attagene CIS-FACTORIAL HepG2 Assay for human CCAAT/Enhancer Binding Protein (C/EBP) beta (AID 2282927); conditions: HepG2 Attagene cis-factorial transcription factor reporter; actives raise or lower the signal
Summary of the method: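 Changes in reporter mRNA, rather than exogenous chimeric receptor activity, reflect native C/EBP signalling in transfected HepG2 cells dosed for 24 h; transcripts are detected by RT-PCR and capillary electrophoresis.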

[3] = ATG_CMV_CIS: Attagene CIS-FACTORIAL HepG2 Assay for human CMV (Internal Marker) (AID 2282928); conditions: HepG2 CMV promoter reporter, transcription factor profiling; actives raise or lower the signal;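 also: endpoint acts as a background internal control marker rather than a target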
Summary of the method: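 HepG2 cells transiently transfected with multiple cis-regulated reporter units; 24 h compound exposure. Reporter mRNA quantified by RT-PCR, 6-FAM primer-extension labeling, HpaI digestion and capillary electrophoresis; bidirectional fitting against DMSO baseline.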

[4] = ATG_DR4_LXR_CIS: Attagene CIS-FACTORIAL HepG2 Assay for human Liver X Receptor (LXR), DR4 submotif (AID 2282929); conditions: HepG2 Attagene DR4 cis-reporter, mRNA transcription; actives raise or lower the signal
Summary of the method: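 Measures endogenous transcription factor activity via a DR4-driven reporter transcript in human HepG2 cells. Compounds incubated 24 h; mRNA quantified by RT-PCR and capillary electrophoresis, analysed as gain or loss of signal versus DMSO.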

[5] = target: Aryl hydrocarbon receptor (Homo sapiens) (UniProt P35869); experiment: ATG_Ahr_CIS: Attagene CIS-FACTORIAL HepG2 Assay for human Aryl Hydrocarbon Receptor (Ahr) (AID 2282930); conditions: HepG2 AhR cis-factorial reporter transcription; actives raise or lower the signal
Summary of the method: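 HepG2, transient MRTU (cis) transfection, 24 h exposure. RNA → cDNA → PCR → 6-FAM primer extension → HpaI 2 h 37 C → CE. Fit: bidirectional, DMSO baseline.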

[6] = ATG_AP_1_CIS: Attagene CIS-FACTORIAL HepG2 Assay for human Activator Protein 1 (AP-1) (AID 2282931); conditions: HepG2 Attagene cis-factorial AP-1 reporter mRNA; actives raise or lower the signal
Summary of the method: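 Bidirectional concentration-response fitting against DMSO controls. Underlying signal: reporter mRNA from cis-promoter constructs in transiently transfected HepG2, measured after 24 h by RT-PCR and capillary electrophoresis.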

[7] = ATG_AP_2_CIS: Attagene CIS-FACTORIAL HepG2 Assay for human Activator Protein 2 (AP-2) (AID 2282932); conditions: HepG2 AP-2 cis-reporter, Attagene transcription factor profiling; actives raise or lower the signal
Summary of the method: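 Step one: transient transfection of HepG2 with reporter transcription units. Step two: 24 h chemical exposure. Step three: RNA extraction, RT-PCR, labelled fragment analysis by capillary electrophoresis; DMSO serves as baseline.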

[8] = ATG_BRE_CIS: Attagene CIS-FACTORIAL HepG2 Assay for human Bone Morphogenetic Protein (BMP) Response Element (BRE) (AID 2282933); conditions: HepG2 BMP response element reporter, Attagene transcription factor profiling; actives raise or lower the signal
Summary of the method: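 After a 24 h chemical treatment, transiently transfected HepG2 cells were lysed for RNA; reporter transcripts were quantified by fluorescent RT-PCR and capillary electrophoresis, normalised to DMSO.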

[9] = target: Retinoic acid receptor alpha (Homo sapiens) (UniProt P10276); experiment: ATG_DR5_RAR_CIS: Attagene CIS-FACTORIAL HepG2 Assay for human Retinoic Acid Receptor Alpha (RARE), DR5 submotif (AID 2282934); conditions: HepG2 Attagene cis-factorial RARE DR5 reporter, mRNA; actives raise or lower the signal
Summary of the method: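 HepG2, transient cis-reporter transfection, 24 h exposure. mRNA readout: RT-PCR, FAM label, HpaI cut, capillary electrophoresis. DMSO baseline, gain/loss fitting.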

[10] = target: Transcription factor E2F1 (Homo sapiens) (UniProt Q01094); experiment: ATG_E2F_CIS: Attagene CIS-FACTORIAL HepG2 Assay for human E2F Transcription Factor 1 (AID 2282935); conditions: HepG2 Attagene cis-reporter, E2F reporter RNA transcripts; actives raise or lower the signal
Summary of the method: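 Total RNA from 24 h-treated, reporter-transfected HepG2 cells undergoes DNase I treatment, oligo(dT) reverse transcription, PCR and 6-FAM primer extension before capillary electrophoresis.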

[11] = ATG_E_Box_CIS: Attagene CIS-FACTORIAL HepG2 Assay for human Enhancer Box (E-box) (AID 2282936); conditions: HepG2 E-box cis-reporter transcription, actives raise or lower the signal
Summary of the method: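 DMSO served as negative control and baseline for bidirectional fitting. Human hepatoma HepG2 cells, transiently transfected with cis-reporter constructs, were dosed 24 h; reporter mRNA read by RT-PCR and capillary electrophoresis.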

[12] = ATG_M_61_CIS: Attagene CIS-FACTORIAL HepG2 Assay for M61 Transcription Factor (Internal Marker) (AID 2282937); conditions: HepG2 Attagene CIS-FACTORIAL M61 internal marker reporter; actives raise or lower the signal
Summary of the method: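 Fluorescence from labelled cDNA fragments, separated by capillary electrophoresis, quantifies reporter induction. HepG2 cells bearing transiently transfected cis-promoter MRTUs were incubated with test chemical for 24 h; DMSO defined baseline for gain/loss fitting.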

[13] = ATG_EGR_CIS: Attagene CIS-FACTORIAL HepG2 Assay for human Early Growth Response 1 (EGR1) (AID 2282938); conditions: HepG2 Attagene CIS-FACTORIAL EGR reporter mRNA; actives raise or lower the signal
Summary of the method: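 Cell-based multiplex transcription assay: HepG2 carrying transfected cis-element reporter units, 24 h chemical treatment. Fluorescence from capillary electrophoresis of RT-PCR products gives mRNA levels; fitting is bidirectional relative to DMSO.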

[14] = ATG_M_19_CIS: Attagene CIS-FACTORIAL HepG2 Assay for M19 Transcription Factor (Internal Marker) (AID 2282939); conditions: HepG2 Attagene CIS-FACTORIAL M19 internal marker reporter; actives raise or lower the signal
Summary of the method: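 In this multiplexed cell assay, transiently transfected HepG2 reporter units report endogenous transcription-factor activity; after 24 hours of treatment, labelled reporter cDNA fragments are quantified by capillary electrophoresis and fitted bidirectionally against DMSO.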

[15] = target: Hepatocyte nuclear factor 3-beta (Homo sapiens) (UniProt Q9Y261); experiment: ATG_FoxA2_CIS: Attagene CIS-FACTORIAL HepG2 Assay for human Forkhead box A2 (FOXA2) (AID 2282942); conditions: HepG2 cis-reporter transcription factor activity, 24 h; actives raise or lower the signal
Summary of the method: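 In transiently transfected human HepG2 cells, promoter-driven reporter mRNA levels after 24 h chemical exposure are determined via RT-PCR with capillary electrophoresis. DMSO serves as baseline for bidirectional fitting.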

[16] = ATG_FoxO_CIS: Attagene CIS-FACTORIAL HepG2 Assay for human Forkhead box O (FoxO) (AID 2282943); conditions: HepG2 Attagene cis-reporter, FoxO element, mRNA; actives raise or lower the signal
Summary of the method: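 Human hepatoma HepG2 cells carry transiently introduced reporter transcription units controlled by cis promoter elements. Chemical treatment lasted 24 h, and mRNA signal was compared with DMSO.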

[17] = ATG_GATA_CIS: Attagene CIS-FACTORIAL HepG2 Assay for human GATA Binding Protein (AID 2282944); conditions: HepG2 GATA cis-element reporter, Attagene multiplex mRNA; actives raise or lower the signal
Summary of the method: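 Measures endogenous transcription factor-driven reporter mRNA in HepG2 cells transiently carrying cis-regulated constructs. 24 h dosing; RNA via oligo(dT) reverse transcription, PCR, HpaI digestion, capillary electrophoresis; fitted relative to DMSO.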

[18] = ATG_GLI_CIS: Attagene CIS-FACTORIAL HepG2 Assay for human Zinc Finger Protein GLI1 (AID 2282945); conditions: HepG2, Attagene cis-factorial reporter mRNA, GLI element; actives raise or lower the signal
Summary of the method: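 Bidirectional curve fits relative to DMSO, using reporter mRNA levels from RT-PCR plus capillary electrophoresis. Cells were HepG2 transiently carrying cis-regulated reporter constructs, harvested 24 h after dosing.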

[19] = ATG_Ets_CIS: Attagene CIS-FACTORIAL HepG2 Assay for human Erythroblast Transformation Specific (ETS) (AID 2282941); conditions: HepG2 ETS cis-reporter transcription, actives raise or lower the signal
Summary of the method: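 HepG2 cells transiently transfected with cis-promoter reporter transcription units were dosed for 24 h; reporter mRNA was measured by RT-PCR, 6-FAM primer extension, HpaI digestion and capillary electrophoresis, with bidirectional fitting against DMSO baseline.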

Measured: AC50

Chain of Aryl hydrocarbon receptor (Homo sapiens) (P35869 whole entry, looked up): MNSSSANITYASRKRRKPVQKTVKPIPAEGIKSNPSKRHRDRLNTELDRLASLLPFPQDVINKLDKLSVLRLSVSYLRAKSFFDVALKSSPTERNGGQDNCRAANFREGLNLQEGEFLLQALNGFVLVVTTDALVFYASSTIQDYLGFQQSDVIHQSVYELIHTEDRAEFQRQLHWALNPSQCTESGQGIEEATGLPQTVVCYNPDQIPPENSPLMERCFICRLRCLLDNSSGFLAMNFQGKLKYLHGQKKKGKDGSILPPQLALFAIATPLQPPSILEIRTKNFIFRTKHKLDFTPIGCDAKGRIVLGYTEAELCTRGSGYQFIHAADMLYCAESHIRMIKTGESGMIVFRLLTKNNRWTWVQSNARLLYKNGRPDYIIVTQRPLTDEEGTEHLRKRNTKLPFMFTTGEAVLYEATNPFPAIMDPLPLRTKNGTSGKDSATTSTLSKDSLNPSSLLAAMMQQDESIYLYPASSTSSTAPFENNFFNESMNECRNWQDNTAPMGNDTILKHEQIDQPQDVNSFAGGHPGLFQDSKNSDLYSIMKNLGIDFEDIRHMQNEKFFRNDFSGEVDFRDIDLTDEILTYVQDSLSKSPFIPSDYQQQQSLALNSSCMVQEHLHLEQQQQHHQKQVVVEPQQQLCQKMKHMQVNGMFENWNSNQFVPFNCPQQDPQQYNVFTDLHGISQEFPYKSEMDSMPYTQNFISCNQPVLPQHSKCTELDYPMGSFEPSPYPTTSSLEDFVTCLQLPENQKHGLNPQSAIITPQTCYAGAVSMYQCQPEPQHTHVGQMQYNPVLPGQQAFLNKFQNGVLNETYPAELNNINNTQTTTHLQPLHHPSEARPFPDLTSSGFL
Chain of Hepatocyte nuclear factor 3-beta (Homo sapiens) (Q9Y261 whole entry, looked up): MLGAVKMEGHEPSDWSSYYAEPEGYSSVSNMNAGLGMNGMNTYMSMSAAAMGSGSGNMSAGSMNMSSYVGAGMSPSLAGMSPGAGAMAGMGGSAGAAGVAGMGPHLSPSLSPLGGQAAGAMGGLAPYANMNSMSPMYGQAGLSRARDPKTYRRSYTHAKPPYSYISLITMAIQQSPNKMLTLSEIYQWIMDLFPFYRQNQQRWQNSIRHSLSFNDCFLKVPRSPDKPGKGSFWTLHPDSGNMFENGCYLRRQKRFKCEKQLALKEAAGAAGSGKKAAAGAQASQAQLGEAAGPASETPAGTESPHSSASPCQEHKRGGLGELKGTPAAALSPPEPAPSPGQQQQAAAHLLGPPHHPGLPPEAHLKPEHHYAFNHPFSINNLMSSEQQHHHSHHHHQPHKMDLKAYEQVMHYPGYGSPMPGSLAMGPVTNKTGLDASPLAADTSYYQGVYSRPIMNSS
Chain of Transcription factor E2F1 (Homo sapiens) (Q01094 whole entry, looked up): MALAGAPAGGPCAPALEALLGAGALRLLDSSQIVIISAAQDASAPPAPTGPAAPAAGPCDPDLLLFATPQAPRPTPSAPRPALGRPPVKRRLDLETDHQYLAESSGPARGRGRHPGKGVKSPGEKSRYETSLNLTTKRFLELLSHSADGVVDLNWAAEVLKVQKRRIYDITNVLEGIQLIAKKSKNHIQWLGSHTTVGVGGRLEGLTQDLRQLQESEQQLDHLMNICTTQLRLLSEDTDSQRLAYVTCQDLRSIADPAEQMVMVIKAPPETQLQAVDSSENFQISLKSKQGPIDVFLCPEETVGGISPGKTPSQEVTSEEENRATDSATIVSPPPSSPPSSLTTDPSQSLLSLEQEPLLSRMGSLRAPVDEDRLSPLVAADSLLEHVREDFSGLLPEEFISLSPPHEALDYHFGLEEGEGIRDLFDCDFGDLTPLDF
Chain of CCAAT/enhancer-binding protein beta (Homo sapiens) (P17676 whole entry, looked up): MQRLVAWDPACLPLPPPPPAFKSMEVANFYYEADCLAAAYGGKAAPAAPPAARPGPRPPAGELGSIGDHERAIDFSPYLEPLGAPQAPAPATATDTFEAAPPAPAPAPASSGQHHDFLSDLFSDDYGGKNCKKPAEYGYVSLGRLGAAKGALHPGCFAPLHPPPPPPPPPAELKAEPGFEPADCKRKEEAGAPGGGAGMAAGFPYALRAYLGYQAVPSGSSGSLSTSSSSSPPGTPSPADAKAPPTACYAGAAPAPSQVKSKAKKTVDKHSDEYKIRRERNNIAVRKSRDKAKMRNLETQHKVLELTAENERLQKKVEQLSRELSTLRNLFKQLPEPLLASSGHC
Chain of Retinoic acid receptor alpha (Homo sapiens) (P10276 whole entry, looked up): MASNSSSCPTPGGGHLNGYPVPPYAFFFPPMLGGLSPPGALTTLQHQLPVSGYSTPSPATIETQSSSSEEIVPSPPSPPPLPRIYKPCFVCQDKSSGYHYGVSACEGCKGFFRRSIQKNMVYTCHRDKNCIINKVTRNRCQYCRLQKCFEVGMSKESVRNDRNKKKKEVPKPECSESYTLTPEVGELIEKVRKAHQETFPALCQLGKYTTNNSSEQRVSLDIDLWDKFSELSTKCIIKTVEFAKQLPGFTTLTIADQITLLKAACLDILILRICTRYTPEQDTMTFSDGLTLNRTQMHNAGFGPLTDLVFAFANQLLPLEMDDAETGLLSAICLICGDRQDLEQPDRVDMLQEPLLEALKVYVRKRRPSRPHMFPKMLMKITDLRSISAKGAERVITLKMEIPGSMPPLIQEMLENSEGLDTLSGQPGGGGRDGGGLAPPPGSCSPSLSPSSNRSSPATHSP

CC1CCC(C(C)C)C(O)C1 (configuration not stated)
inactive: [1] | [2] | [3] | [4] | [5] | [6] | [7] | [8] | [9] | [10] | [11] | [12] | [13] | [14] | [15] | [16] | [17] | [18]

Cc1cc(S(=O)(=O)O)ccc1N=Nc1c(O)ccc2ccccc12
active: [5] 2.32 µM
inactive: [1] | [2] | [3] | [4] | [6] | [7] | [8] | [9] | [10] | [11] | [12] | [13] | [14] | [19] | [15] | [16] | [18]

COC(=O)c1ccc(OC)cc1
inactive: [1] | [2] | [3] | [4] | [5] | [6] | [7] | [8] | [9] | [10] | [11] | [12] | [13] | [14] | [19] | [15] | [16] | [18]

O=C1OC(=O)c2c(Br)c(Br)c(Br)c(Br)c21
inactive: [1] | [2] | [3] | [4] | [5] | [6] | [7] | [8] | [9] | [10] | [12] | [13] | [14] | [19] | [15] | [18]
active: [16] 165 µM

ON=C1CCCCC1
inactive: [1] | [2] | [3] | [4] | [5] | [6] | [7] | [8] | [9] | [10] | [13] | [14] | [19] | [15] | [16] | [17] | [18]

CCOC(=O)COC(=O)c1cc(Oc2ccc(C(F)(F)F)cc2Cl)ccc1[N+](=O)[O-]
inactive: [1] | [2] | [3] | [5] | [6] | [7] | [8] | [9] | [10] | [11] | [13] | [14] | [19] | [15] | [16] | [17] | [18]
active: [4] 35.5 µM

Cc1cc(C)nc(NS(=O)(=O)c2ccc(N)cc2)n1
inactive: [1] | [2] | [3] | [4] | [5] | [6] | [7] | [8] | [9] | [10] | [12] | [13] | [14] | [19] | [15] | [16] | [17] | [18]

C#CC(C)N(C)C(=O)Nc1ccc(Cl)cc1 (configuration not stated)
inactive: [1] | [2] | [3] | [4] | [5] | [6] | [7] | [8] | [9] | [10] | [12] | [13] | [14] | [19] | [15] | [16] | [17] | [18]
